Results as given in PubChem BioAssay AID1159580 (chemical genetic matrix, 2015).
Out of some 5,500 compounds screened, about 2,000 (36%) were called active. About 18% were inconclusive and are not listed. Cut-off read from the data, not from the text of the source: active = normalized growth mostly below about 0.91 (no sharp cut-off); inconclusive = no clear call, values can overlap the other calls; inactive = mostly above about 0.92. Some of the results follow.

Experiment: chemical genetic growth profiling, strain panel (AID 1159580);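 note: tested at 20 µM; growth read once vehicle control cultures reached saturation at 30 °C; 1 = growth at the plate median or of vehicle wells; lower values mean less growth of the strain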
Settings: S. cerevisiae deletion strains, growth OD

Measured: normalized growth

OCC(O)Cc1ccc2c(c1)OCO2 (stereo not drawn)
inactive: locus YAL013W, strain DEP1, active compounds read low 1.02 | locus YAL021C, strain ccr4, active compounds read low 1.02 | locus YAL026C, strain drs2, active compounds read low 0.985 | locus YAL030W, strain snc1, active compounds read low 1 | locus YBL061C, strain skt5, active compounds read low 0.997 | locus YBR009C, strain hhf1, active compounds read low 1.01 | locus YBR021W, strain FUR4, active compounds read low 1.02 | locus YBR023C, strain chs3, active compounds read low 1.01 | locus YBR171W, strain sec66, active compounds read low 1.01 | locus YBR229C, strain ROT2, active compounds read low 1.01 | locus YBR231C, strain swc5, active compounds read low 0.992 | locus YBR279W, strain paf1, active compounds read low 1 | locus YCL011C, strain gbp2, active compounds read low 1 | locus YCL016C, strain dcc1, active compounds read low 1 | locus YCL029C, strain bik1, active compounds read low 0.997 | locus YCL069W, strain vba3, active compounds read low 0.981 | locus YCR088W, strain abp1, active compounds read low 0.993 | locus YDL005C, strain med2, active compounds read low 0.999 | locus YDL035C, strain GPR1, active compounds read low 1.02 | locus YDL040C, strain nat1, active compounds read low 0.998 | locus YDL074C, strain BRE1, active compounds read low 1.05 | locus YDL101C, strain DUN1, active compounds read low 1.02 | locus YDL134C, strain PPH21, active compounds read low 1.01 | locus YDL185W, strain tfp1, active compounds read low 0.999 | locus YDL192W, strain arf1, active compounds read low 0.999 | locus YDR001C, strain nth1, active compounds read low 0.997 | locus YDR069C, strain doa4, active compounds read low 0.979 | locus YDR101C, strain arx1, active compounds read low 0.989 | locus YDR137W, strain rgp1, active compounds read low 0.993 | locus YDR150W, strain NUM1, active compounds read low 1.02 | locus YDR159W, strain sac3, active compounds read low 0.971 | locus YDR162C, strain NBP2, active compounds read low 1.03 | locus YDR195W, strain ref2 0.966 | locus YDR297W, strain sur2, active compounds read low 1.01 | locus YDR318W, strain mcm21, active compounds read low 0.991 | locus YDR334W, strain swr1, active compounds read low 1 | locus YDR335W, strain msn5, active compounds read low 0.996 | locus YDR388W, active compounds read low 1 | locus YDR392W, strain spt3, active compounds read low 1.02 | locus YDR502C, strain sam2, active compounds read low 1 | locus YEL003W, strain gim4, active compounds read low 1.01 | locus YEL037C, strain rad23, active compounds read low 1.01 | locus YEL061C, strain CIN8 (second series), active compounds read low 1 | locus YEL061C, strain CIN8, active compounds read low 1.01 | locus YER015W, strain faa2, active compounds read low 1 | locus YER016W, strain bim1, active compounds read low 1 | locus YER110C, active compounds read low 0.996 | locus YER111C, strain swi4, active compounds read low 0.997 | locus YER155C, strain BEM2 (second series), active compounds read low 0.993 | locus YER155C, strain BEM2, active compounds read low 1.01 | locus YER167W, strain BCK2, active compounds read low 1.01 | locus YFR010W, strain ubp6, active compounds read low 1.01 | locus YGL078C, strain dbp3, active compounds read low 1 | locus YGL086W, strain mad1, active compounds read low 0.993 | locus YGL167C, strain pmr1, active compounds read low 1 | locus YGL173C, strain kem1, active compounds read low 0.991 | locus YGL227W, strain vid30, active compounds read low 0.985 | locus YGL240W, strain doc1, active compounds read low 0.984 | locus YGL248W, strain PDE1, active compounds read low 1.01 | locus YGL253W, strain hxk2, active compounds read low 1 | locus YGR078C, strain PAC10, active compounds read low 1.02 | locus YGR135W, strain pre9, active compounds read low 1.01 | locus YGR229C, strain SMI1, active compounds read low 1.02 | locus YGR252W, strain gcn5, active compounds read low 1 | locus YHR013C, strain ard1, active compounds read low 1.01 | locus YHR027C, strain rpn1, active compounds read low 1 | locus YHR030C, strain SLT2, active compounds read low 1.01 | locus YHR079C, strain IRE1 (second series), active compounds read low 0.991 | locus YHR094C, strain hxt1, active compounds read low 0.999 | locus YHR129C, strain ARP1, active compounds read low 1.01 | locus YHR142W, strain chs7, active compounds read low 1.01 | locus YHR200W, strain rpn10, active compounds read low 1 | locus YIL066C, strain RNR3, active compounds read low 1.02 | locus YIL073C, strain SPO22, active compounds read low 1.04 | locus YIL125W, strain kgd1, active compounds read low 1.02 | locus YIR030C, strain dcg1, active compounds read low 1 | locus YJL092W, strain hpr5, active compounds read low 0.998 | locus YJL095W, strain BCK1 (second series), active compounds read low 1 | locus YJL095W, strain BCK1, active compounds read low 1.04 | locus YJL115W, strain asf1, active compounds read low 1 | locus YJL129C, strain trk1, active compounds read low 0.989 | locus YJL134W, strain LCB3, active compounds read low 1.01 | locus YJL154C, strain vps35, active compounds read low 1 | locus YJL164C, strain tpk1, active compounds read low 1.01 | locus YJL166W, strain qcr8, active compounds read low 1.02 | locus YJL168C, strain set2, active compounds read low 0.994 | locus YJL187C, strain SWE1 (second series), active compounds read low 1.03 | locus YJL187C, strain SWE1, active compounds read low 0.982
